C_diff_growth: inhibitors of Clostridium difficile growth | growth activity, negative = inhibition, % at 16 µg/mL (by protocol) | 86,000 tested, 0.25% active | AID 1259249 | Clostridium difficile clinical isolate growth, OD600, 24 h; stronger effect = lower value;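 active means mean growth activity at or below -80% and every replicate also at or below -80%; inconclusive means mean at or below -80% but some replicate above -80%; inactive means mean growth activity above -80%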;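 further: 0% = DMSO wells and -100% = levofloxacin 16 µg/mL wells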
Pf_Dd2_growth: inhibitors of Plasmodium falciparum Dd2 growth. P. falciparum Dd2 growth, SYBR Green, 72 h; stronger effect = lower value. activity change, % at 10 µM. 94,000 tested, 2.3% active; in the data active means activity change below about -80%; inconclusive means no clear call, values can overlap the other calls
T_cruzi_growth-1: T. cruzi proliferation inhibition; 77,000 tested, 5.9% active; AID 624255; inhibition, % at 8.34 µM; T. cruzi beta-gal in NIH3T3, GalScreen luminescence, 90 h;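 active means mean inhibition above about 93%, with at least 55% of replicates each passing it, limit read from the data, passing the limit was not always enough; inconclusive means only one of those two conditions holds; inactive means neither condition holds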
T_cruzi_growth-2: blocks T. cruzi growth in NIH3T3 host cells; shares compounds with T_cruzi_growth-1; T. cruzi beta-gal in NIH3T3, GalScreen luminescence, 90 h; inhibition, % at 8.35 µM; 5,600 tested, 72% active; AID 651739;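 active means mean replicate inhibition above about 95% and at least 55% of replicates individually reaching it, limit read from the data; inconclusive means only one of the two criteria is met; inactive means neither criterion is met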
T_cruzi_growth-3: blocks T. cruzi growth in NIH3T3 host cells; inhibition, % at 2.09 µM; 5,600 tested, 21% active; shares compounds with T_cruzi_growth-1; AID 651740; T. cruzi beta-gal in NIH3T3, GalScreen luminescence, 90 h;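 active means mean inhibition above about 95%, with at least 55% of replicates also reaching it, limit read from the data; inconclusive means meets just one of the two conditions; inactive means meets neither condition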;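 further: plate controls were neutral control median for no effect and positive control median for full effect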
NIH3T3_tox: kills mouse NIH/3T3 fibroblasts; shares compounds with T_cruzi_growth-1; NIH/3T3 viability, CellTiter-Glo ATP luminescence, 90 h; cytotoxicity (signal decrease), % at 8.35 µM; 5,600 tested, 14% active; AID 651742;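 active means mean signal decrease across replicates above about 35% based on untreated-well scatter, with enough replicates individually passing, limit read from the data; inconclusive means no rule stated though some were filed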;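 further: 0% = median of neutral control wells and 100% = median of positive control wells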
3T3_cytotox_2: kills mouse NIH/3T3 fibroblasts. shares compounds with T_cruzi_growth-1. NIH/3T3 viability, CellTiter-Glo ATP luminescence, 90 h. inhibition, % at 24.9 µM. 5,600 tested, 56% active;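 active means mean loss of cell viability signal at or above a set limit, and enough replicates individually reaching it; inconclusive means meets only the mean limit or only the replicate share; inactive means meets neither condition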;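 further: 0% = median of neutral control wells and 100% = median of positive control wells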
* marks the source's active call; other numbers are inactive results; ? = inconclusive; / = no result given; ! = not confirmed by another sample. In the library only some 6.7% were active in any assay of this set; here they are far more common.

SMILES C_diff_growth Pf_Dd2_growth T_cruzi_growth-1 T_cruzi_growth-2 T_cruzi_growth-3 NIH3T3_tox 3T3_cytotox_2
C[C@H]1CN([C@@H](C)CO)S(=O)(=O)c2ccc(C#Cc3cccc(F)c3)cc2O[C@H]1CN(C)C 5.1 -70.6 -26.0 / / / /
COc1ccc(NC(=O)N[C@H]2C=C[C@H](CC(=O)NC3CCC3)O[C@H]2CO)cc1 1.9 24.4 / / / / /
C[C@H](CO)N1C[C@H](C)[C@@H](CN(C)CC2CCOCC2)Oc2ncc(C3=CCCCC3)cc2C1=O 5.0 14.5 22.7 / / / /
C[C@@H]1CN([C@H](C)CO)S(=O)(=O)c2ccc(C3=CCCC3)cc2O[C@H]1CN(C)S(=O)(=O)c1ccc(F)cc1 6.0 -41.2 116.1* 106.6* 83.2 16.8 24.9*
C[C@H]1CN([C@@H](C)CO)S(=O)(=O)c2ccc(-c3cccc(F)c3)cc2O[C@H]1CN(C)S(C)(=O)=O -10.0 -44.6 138.4* 101.8* 68.9 28.7 52.3*
COc1ccc(S(=O)(=O)Nc2ccc3c(c2)C(=O)N([C@H](C)CO)C[C@H](C)[C@H](CN(C)C(=O)c2ccncc2)OCCCC[C@@H](C)O3)cc1 4.1 33.7 10.7 / / / /
C[C@H]1CCCCO[C@H](CN(C)C(=O)Nc2ccc(F)cc2)[C@@H](C)CN([C@@H](C)CO)C(=O)c2cc(NS(=O)(=O)c3ccc(Cl)cc3)ccc2O1 / -76.0 / / / / /
COc1cccc(-c2ccc([C@@H]3[C@H](CO)N4CCCCN(C(=O)c5ccc6c(c5)OCO6)C[C@@H]34)cc2)c1 21.4 -36.0 98.0* 106.7* 44.2 24.7 102.9*
C[C@H](CO)N1C[C@H](C)[C@@H](CN(C)Cc2ccc(C(F)(F)F)cc2)OCCCC[C@H](C)Oc2ccc(NC(=O)Nc3ccc(C(F)(F)F)cc3)cc2C1=O 2.9 38.3 32.1 / / / /
C[C@@H]1CCCCO[C@H](CN(C)Cc2ccc(Cl)c(Cl)c2)[C@@H](C)CN([C@H](C)CO)C(=O)c2cc(NC(=O)Nc3cccc4ccccc34)ccc2O1 -0.3 1.3 ? 111.2* 74.6 -1.3 -12.0
C/C=C/c1ccc([C@H]2[C@@H](CO)N3CCCCN(C(=O)Nc4ccccc4F)C[C@H]23)cc1 -0.4 -27.1 97.3* 99.7* 52.0 8.8 70.0*
Cc1ccccc1-c1ccc([C@@H]2[C@@H](CO)N3CCCCN(C(=O)c4cccnc4)C[C@H]23)cc1 -7.3 13.3 34.4 / / / /
C[C@@H]1CN([C@H](C)CO)S(=O)(=O)c2ccc(C#Cc3cccc(F)c3)cc2O[C@@H]1CN(C)CC1CC1 5.5 -39.8 / / / / /
NC(=O)[C@@H]1[C@H]2C(=O)O[C@H](c3ccccc3)[C@H](c3ccccc3)N2[C@H](c2ccc(O)cc2)[C@@]12C(=O)Nc1ccccc12 2.8 / / / / / /
C[C@H](CO)N1C[C@H](C)[C@H](CN(C)S(=O)(=O)c2cccc(F)c2)Oc2ncc(C#Cc3ccc(C(F)(F)F)cc3)cc2C1=O 6.4 -79.4 ? 101.4* 109.3* 25.0 36.3*
O=C(C[C@@H]1C[C@@H]2c3cc(NC(=O)Nc4ccc(C(F)(F)F)cc4)ccc3O[C@@H]2[C@H](CO)O1)NCc1cc(F)ccc1F -14.8 -21.1 36.7 / / / /
C[C@@H]1CCCCO[C@H](CN(C)C(=O)Nc2ccccc2)[C@H](C)CN([C@H](C)CO)C(=O)c2cc(NC(=O)Nc3ccc(F)cc3)ccc2O1 / -85.4* 102.2* 104.1* 107.6* -5.4 -26.5
C[C@H]1CN([C@@H](C)CO)S(=O)(=O)c2ccc(-c3cccc(F)c3)cc2O[C@@H]1CN(C)S(=O)(=O)c1ccc(F)cc1 2.6 -11.7 127.0* 104.5* 103.7* 57.3* 38.2*
C[C@H](O)C#Cc1ccc2c(c1)O[C@@H](CN(C)Cc1ccc(-c3ccccc3)cc1)[C@H](C)CN([C@@H](C)CO)S2(=O)=O 1.1 -45.2 113.1*! 100.8* 99.0* 114.4* 107.7*
CO[C@@H]1CN(C)C(=O)c2ccc(NS(=O)(=O)c3cn(C)cn3)cc2OC[C@@H](C)N(CC2CC2)C[C@H]1C / 6.3 26.7 / / / /
Cn1cnc(S(=O)(=O)N2CCCCN3[C@H](C2)[C@@H](c2ccc(-c4cccc(F)c4)cc2)[C@@H]3CO)c1 -11.6 34.4 103.3* 96.3* 5.2 5.6 ?
C/C=C/c1ccc([C@@H]2[C@@H](CN(CC)C(=O)CC)N(C(C)=O)[C@H]2CO)cc1 -8.5 -1.8 -1.5 / / / /
C[C@@H]1CCCCO[C@H](CN(C)C(=O)Nc2ccc(F)cc2)[C@H](C)CN([C@H](C)CO)C(=O)c2cc(N(C)C)ccc2O1 1.2 / 15.7 / / / /
C[C@H](CO)N1C[C@H](C)[C@@H](CN(C)S(=O)(=O)c2ccc(Cl)cc2)Oc2c(NS(=O)(=O)c3ccccc3)cccc2C1=O 3.7 17.5 18.8 / / / /
C[C@@H]1CCCCO[C@@H](CN(C)C(=O)Nc2cccc3ccccc23)[C@@H](C)CN([C@@H](C)CO)C(=O)c2cc(N(C)C)ccc2O1 2.2 -75.8 56.7 / / / /
SMILES C_diff_growth Pf_Dd2_growth T_cruzi_growth-1 T_cruzi_growth-2 T_cruzi_growth-3 NIH3T3_tox 3T3_cytotox_2
Cc1ccccc1S(=O)(=O)N1CC[C@@H]2[C@H]1c1cc(-c3cccc(C#N)c3)ccc1N[C@@H]2CO 0.7 3.5 23.9 / / / /
Cc1ccc(S(=O)(=O)Nc2cccc3c2O[C@@H](CN(C)S(=O)(=O)c2ccc(Cl)cc2)[C@H](C)CN([C@@H](C)CO)C3=O)cc1 -0.7 33.7 / / / / /
C[C@@H]1CN([C@H](C)CO)S(=O)(=O)c2ccc(/C=C/c3ccccc3)cc2O[C@H]1CN(C)C(=O)Nc1cccc(F)c1 7.1 -61.0 123.1* 95.6* 99.4* 73.0* 102.3*
Cc1ccc(S(=O)(=O)N(C)C[C@H]2Oc3cc(C#Cc4ccccc4)ccc3S(=O)(=O)N([C@H](C)CO)C[C@H]2C)cc1 2.6 -38.3 / / / / /
O=C(Cc1cccnc1)N[C@@H]1CC[C@H](CCn2cc(Cc3ccccc3)nn2)O[C@H]1CO -5.5 22.9 32.1 / / / /
COc1ccccc1S(=O)(=O)N(C)C[C@H]1OCc2ccccc2-c2c(n(C)c3ccccc23)C(=O)N([C@@H](C)CO)C[C@H]1C 1.7 -67.6 51.3 / / / /
C[C@H](CO)N1C[C@H](C)[C@H](CN(C)CC2CCCCC2)Oc2cc(C3=CCCC3)ccc2S1(=O)=O / -44.9 13.6 / / / /
O=C(N[C@H]1CC[C@@H](CCn2cc(-c3ccccn3)nn2)O[C@H]1CO)c1cccnc1 3.0 -9.1 1.7 / / / /

Screens deposited in PubChem by Broad Institute.
